# Inconclusive results are not listed. Unmarked numbers belong to inactive results. Calls of active or inactive are those of the source. The call rests on the fitted dose curve; in most records, active means well fitted cell-killing curve with a large enough effect; inconclusive means small, poorly fitted or top-dose-only effect; inactive means flat fitted curve, though single readings scatter.
# Assay: Cellular viability qHTS for adrenocortical cancer (ACC) cell line NCI-H295R (AID 1963990);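 further: 0% = DMSO only wells and -100% = full killing with cytotoxic reference compound; nearly all actives have a fitted effect of over 60% in size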
# Details: CellTiter-Glo ATP luminescence, 48 h; series mostly up to 46.1 µM; activity change, negative = viability loss: at the top concentration
# Procedure, shortened: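 CellTiter-Glo ATP luminescence, read 48 h after compound addition, measured viability of NCI-H295R adrenocortical cells grown serum-free with ITS. Final concentrations spanned up to 46 uM. Data normalized to DMSO and doxorubicin, fitted for IC50 and maximal response.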
Structure (SMILES),"activity change, negative = viability loss",Potency
C[C@H](NC(CCc1ccccc1)C(=O)O)C(=O)N1CCC[C@H]1C(=O)O (some centres undefined),-28%,
CCc1cccc(CC)c1NC(=O)CN(CC(=O)O)CC(=O)O,-6.35%,
O=C1Nc2cc(Cl)ccc2Oc2ccccc21,-11.5%,
O=C(NCN1CCOCC1)c1cnccn1,3.44%,
O=C(O)[C@H](O)[C@@H](O)[C@H](O[C@@H]1O[C@H](CO)[C@H](O)[C@H](O)[C@H]1O)[C@H](O)CO,-7.46%,
COc1cc(C(=O)N2CCOCC2)cc(OC)c1OC,-20.4%,
N[C@H]1C(O)O[C@H](CO)[C@@H](O)[C@@H]1O (some centres undefined),-19.7%,
Cc1ccc(S(=O)(=O)NC(=O)NC2CCCCC2)cc1,-11.5%,
CCCCCC(N)=O,-25.3%,
OC1C(O)C(O)C(O)C(O)C1O (centres undefined),-4.86%,
CCN1CCCC1=O,-0.703%,
Cc1c(C(C)C)c(=O)n(-c2ccccc2)n1C,5.09%,
COc1cc2c3cc1Oc1cc(ccc1O)C[C@@H]1c4c(cc(OC)c(O)c4Oc4ccc(cc4)C[C@@H]3N(C)CC2)CC[N+]1(C)C,-1.4%,
CC(=O)OCC(=O)NCCCOc1cccc(CN2CCCCC2)c1,-11.3%,
O=C(O)CCCCC1CCSS1 (centres undefined),-16.9%,
NC(CO)(CO)CO,-11%,
CC1(C)OC(=O)Nc2ccc(Br)cc21,-0.0473%,
CC(=O)NCCCCCC(=O)O,-9.2%,
CCN(CC)CC1CCCCN1CC(=O)N1c2ccccc2C(=O)Nc2cccnc21 (centres undefined),-21%,
NC(N)=NS(=O)(=O)c1ccc(N)cc1,1.13%,

Structure (SMILES),"activity change, negative = viability loss",Potency
C[C@H]1[C@H](NC(=O)/C(=N/OC(C)(C)C(=O)O)c2csc(N)n2)C(=O)N1S(=O)(=O)O (stereo in doubt),1.56%,
NC(N)=NC(N)=NCCc1ccccc1,,inactive
CC1CN(c2cc3c(cc2F)c(=O)c(C(=O)O)cn3-c2ccc(F)cc2F)CCN1 (centres undefined),1.32% [at 3.81 µM],
N#CSCC(=O)O,-18.7%,
CC(C)c1cc2c(cc1S(=O)(=O)O)[C@@]1(C)CCC[C@@](C)(C(=O)O)[C@@H]1CC2,-1.13%,
Nc1nc2ncc(CNc3ccc(C(=O)N[C@@H](CCC(=O)O)C(=O)O)cc3)nc2c(=O)[nH]1,-27.5%,
Cc1cc(=O)oc2cc(O[C@@H]3SC[C@@H](O)[C@H](O)[C@H]3O)ccc12,-4.23%,
N#CCC(=O)NN,-9.66%,
CN(C)C/C=C(/c1ccc(Br)cc1)c1cccnc1,-19.5%,
COc1cc(C(=O)NCCCCCC(=O)O)cc(OC)c1OC,-4.18%,
Cc1cn([C@H]2C[C@H](F)[C@@H](CO)O2)c(=O)[nH]c1=O,-1.06%,
COc1ccc(CN(CCN(C)C)c2ccccn2)cc1,-1.86%,
OC1(c2ccccc2)CCNCC1,-2.96%,
O=C(O)c1ccc[n+]([O-])c1,-11.4%,
O=C1C(c2[nH]c3ccccc3c2O)=Nc2ccccc21,-12.6%,
O=C1CC2(CCCC2)CC(=O)N1,-19.9%,
CN1Cc2cc(C(=O)N3CCC(C4CCNCC4)CC3)ccc2NC(CC(=O)O)C1=O (centres undefined),-7.56%,
Cc1cc(C)cc(NC(=O)Cc2ccc(OC(C)(C)C(=O)O)cc2)c1,-9.91%,
CN(C)CCN1CCN(c2cccc(Cl)c2)C1=O,1.81%,

# Source: PubChem BioAssay (NCATS)
